The results in this text go back to PubChem BioAssay (NCI).

Each structure is given as a SMILES string. About 83,000 compounds went through this panel and 20% of them were active in at least one assay; those are over-represented in the sample as a whole.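 Cell lines were cultured in 96-well plates, exposed to a single compound concentration, and assessed for percent growth 48 hours later.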 A number with no mark means an inactive call. The source made the active and inactive calls. How the source made its calls: active means growth percent below 10; inactive means the rest.

Some test systems named below: T-47D breast; BT-549 breast; MDA-MB-435 melanoma; SW-620 colon; MCF7 breast; HCT-116 colon; HCC-2998 colon; KM12 colon.
Experiment in all cases: NCI-60 one-dose screen, 48 h (100 = growth as untreated, 0 = no growth, -100 = all killed)
Holding throughout (details): 10 µM unless noted

Take `CCN(CC)CCOCC[C@H]1CC[C@H]2[C@@H]3[C@H](C)Cc4cc(OS(N)(=O)=O)ccc4[C@H]3CC[C@]12C`: the growth in the test on T-47D breast is -46.4% (active); in the test on BT-549 breast, -53.4% (active); in the test on MDA-MB-435 melanoma it was -63.7% (active); with SW-620 colon it was -77.5% (active); in the test with MCF7 breast it was -63.1% (active); in the test with HCT-116 colon, -98.4% (active). The growth was -92.7% (active) in the test on HCC-2998 colon and -80.8% (active) in the test with KM12 colon.

With `N#Cc1c(-c2ccccc2)cc(-c2ccccc2)n(CCCC(=O)O)c1=O`, the growth in the test with T-47D breast is 89.1%; in the test with BT-549 breast it was 83.6%; with MDA-MB-435 melanoma, 104%; in the test on SW-620 colon it was 105%; with MCF7 breast, 60%; in the test with HCT-116 colon, 93%. Moreover, the growth in the test with HCC-2998 colon and in the test on KM12 colon was 103% in each case.

With `O=C1C(=O)c2c(nc3ccc(Cl)cn23)-c2ccccc21`, the growth with T-47D breast is -55.8% (active); with BT-549 breast it was -99.4% (active); in the test on MDA-MB-435 melanoma, -89.5% (active); with SW-620 colon, -100% (active); with MCF7 breast, -88% (active); in the test with HCT-116 colon it was -95.3% (active). Further, the growth with HCC-2998 colon was -95.8% (active); in the test with KM12 colon it was -68.7% (active).

Take `COc1ccc2c(=O)c(OC)c(-c3cc(OC)c(OC)c(OC)c3)oc2c1`: the growth in the test with T-47D breast was 76.1%; in the test on BT-549 breast, 117%; in the test with MDA-MB-435 melanoma it was 105%; in the test with SW-620 colon, 92.2%; with MCF7 breast, 88%; in the test with HCT-116 colon, 87.2%. Also, the growth with HCC-2998 colon is 82.5%; in the test on KM12 colon it was 97.8%.

As to `Nc1c(C(=O)Nc2cccc(Cl)c2)sc2nc3c(cc12)C(O)CCC3` (stereo not given), the growth with T-47D breast was 52.3%; with BT-549 breast, 56%; with MDA-MB-435 melanoma it was -37.5% (active); with SW-620 colon, 43.9%; in the test with MCF7 breast it was 17.8%; in the test on HCT-116 colon, 19.1%. For the same molecule, the growth with HCC-2998 colon was 24.9%; in the test with KM12 colon it was 26.9%.

Turning to `O=C(O)C1CCN(S(=O)(=O)c2ccc(-c3ccccc3)cc2)CC1`, the growth was 107% in the test on T-47D breast; 109% in the test with BT-549 breast; 120% in the test on MDA-MB-435 melanoma; 98.2% with SW-620 colon; 101% in the test with MCF7 breast; 112% in the test with HCT-116 colon. The growth in the test on HCC-2998 colon was 93.6%; with KM12 colon, 111%.

Regarding `CC(NNC(=S)N1CCCCCC1)c1ccc2ccccc2n1` (stereo not given), the growth was 29.8% in the test with T-47D breast; 66.6% with BT-549 breast; 40.6% in the test on MDA-MB-435 melanoma; 36% with SW-620 colon; 16.5% in the test on MCF7 breast; 26.5% with HCT-116 colon. The figures for the growth in the test on HCC-2998 colon and in the test on KM12 colon were 36.6% and 34.9%, respectively.

With `COc1ccc2nc(-c3ccc(Cl)cc3)cc(-c3nnc(SCC(=O)Nc4ccc(C(C)=O)cc4)n3-c3ccccc3)c2c1`, the growth with T-47D breast is 87.2%; with BT-549 breast, 87.5%; in the test with MDA-MB-435 melanoma it was 100%; with SW-620 colon, 108%; with MCF7 breast, 100%; in the test on HCT-116 colon, 100%. Further, the results for the growth in the test with HCC-2998 colon and in the test with KM12 colon were 97.7% and 95.3%, respectively.

For the molecule `Cc1n(Cc2ccc3ccccc3c2)c2ccccc2[n+]1Cc1ccc2ccccc2c1`, the growth in the test on T-47D breast was -3.2% (active); with BT-549 breast, -79.7% (active); in the test on MDA-MB-435 melanoma it was -72.8% (active); in the test with SW-620 colon, -60.7% (active); with MCF7 breast it was -70.9% (active); with HCT-116 colon, -91% (active). Further, the growth in the test with HCC-2998 colon is -87% (active); in the test with KM12 colon, -77.7% (active).

On to `O=C1NC(=O)/C(=C/c2ccc(Cl)cc2Cl)N1`, for which the growth in the test with T-47D breast is 90.9%; in the test on BT-549 breast, 104%; in the test with MDA-MB-435 melanoma, 116%; with SW-620 colon, 102%; in the test with MCF7 breast, 95.3%; in the test with HCT-116 colon, 114%. Also, the results for the growth in the test on HCC-2998 colon and in the test with KM12 colon were 102% and 103%, respectively.

As for `CCOC(=O)C1=CCC(n2cc(C)c(=O)[nH]c2=O)O1` (stereo not given), the growth was 99.1% in the test with T-47D breast; 120% in the test on BT-549 breast; 113% in the test on MDA-MB-435 melanoma; 105% in the test with SW-620 colon; 119% in the test with MCF7 breast; 102% with HCT-116 colon. Moreover, the growth in the test with HCC-2998 colon was 110%; with KM12 colon, 96%.

Take `CC1C(=O)NC2=Nc3ccccc3C(=O)NN21` (stereo not given): the growth in the test with T-47D breast was 81.4%; in the test on BT-549 breast, 96.9%; in the test with MDA-MB-435 melanoma it was 111%; in the test with SW-620 colon, 97.8%; with MCF7 breast it was 73.9%; in the test with HCT-116 colon, 90.4%. Also, the growth in the test with HCC-2998 colon was 100%; in the test on KM12 colon, 101%.

In the case of `O=C(CN1CCN(c2ccc(Cl)cc2)CC1)N1CCN(c2nnc(-c3ccccc3)c(-c3ccccc3)n2)CC1`, the growth was 19.7% with T-47D breast; 44.9% in the test on BT-549 breast; 48.8% with MDA-MB-435 melanoma; 46.9% in the test with SW-620 colon; 20.9% in the test on MCF7 breast; 16.7% in the test with HCT-116 colon. Moreover, the growth in the test with HCC-2998 colon is 56.9%; in the test on KM12 colon it was 36.6%.

Take `CC(=O)N1N=C(c2ccc(Cl)cc2)CC1c1c(C)nn(-c2ccccc2)c1N(C)Cc1ccccc1` (stereo not given): the growth in the test on T-47D breast is 59.6%; in the test with BT-549 breast, 88.5%; in the test on MDA-MB-435 melanoma, 87%; in the test with SW-620 colon, 80.6%; with MCF7 breast it was 72.2%; in the test with HCT-116 colon it was 53.1%. Moreover, the results for the growth in the test with HCC-2998 colon and with KM12 colon were 88.2% and 74.8%, respectively.

Consider `Cc1ccc(-c2c3c(N)c4c(nc3nc3c2c(C)nn3-c2ccccc2)CCC4)cc1`, for which the growth in the test with T-47D breast was 103%; in the test on BT-549 breast, 90.4%; in the test with MDA-MB-435 melanoma, 103%; in the test on SW-620 colon, 6.36% (active); with MCF7 breast, 14.9%; in the test on HCT-116 colon it was -72.5% (active). Also, the growth in the test on HCC-2998 colon is 100%; with KM12 colon it was 79.8%.
